Inconclusive results are not listed. The source made the active and inactive calls. Calls follow the shape of the dose curve; as a rule, active = well fitted inhibition curve with a large enough effect; inconclusive = small, poorly fitted or top-dose-only effect; inactive = no such curve, though single readings can be large or run the other way.
Potency is read from the fitted curve at half-maximal effect.

The nature of the assay: InCell qHTS Assay for Inhibitors of the mTORC1 Signaling Pathway in MEF (Tsc2-/-, p53-/-) Cells: Hit Validation.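 Also: phospho-S6 Ser235/236 signal normalized to propidium iodide cell count per well; nearly all actives have a fitted effect of over 75% in size.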 The settings on record: phospho-rpS6 immunofluorescence, 24 h; activity change, negative = inhibition: at 38.3 µM (top of the series).
On to `CCc1ccc(S(=O)(=O)c2nnn(-c3ccc(F)cc3)c2N)cc1`, for which the activity change, negative = inhibition is -100%. Still for that read-out and setting: next, `Cc1ccc(C(=O)CC2(O)C(=O)N(Cc3ccccc3)c3ccccc32)c(C)c1` (configuration not stated): -100%; `CCn1c(CC2C(=O)N(C)c3ccc(Br)cc32)nc2ccccc2c1=O` (configuration not stated): -100%; `O=C(Nc1ccccc1)N(Cc1cccc(Cl)c1)c1ccccn1`: -100%.

As to `CCOc1ccc(-n2c(C)nc3c(cnn3-c3ccc(C)cc3)c2=O)cc1`, the activity change, negative = inhibition is -100%. Regarding `Cc1cccc(NC(=O)c2nc(S(C)(=O)=O)ncc2Cl)c1`, the Potency is 5.21 µM (active). For the molecule `Cc1cc(OCC(=O)NCC2(N3CCN(C)CC3)CCCCC2)cc(C)c1Cl`, the activity change, negative = inhibition is -100%.

As to `CCc1ccc(CN(Cc2ccco2)C(=O)c2cc(-c3ccc(C)c(F)c3)on2)cc1`, the activity change, negative = inhibition was -100%. Same read-out and setting: the figure for `Cc1n[nH]c(C)c1S(=O)(=O)N(CC(=O)Nc1ccc(C(F)(F)F)cc1)c1ccc(C(C)C)cc1` is -23.7%; for `Cc1ccccc1CN1C(=O)C(O)(CC(=O)c2cccc(Br)c2)c2ccccc21` (configuration not stated) it is -100%.

Take `COc1ccccc1NC(=O)CSc1ccc(-c2ccccn2)nn1`: the activity change, negative = inhibition is -100%.

Consider `Cc1ccc(NC(=O)CSc2ccc(-c3ccccn3)nn2)cc1F`, for which the activity change, negative = inhibition was -100%. Turning to `CCCCOc1ccccc1C1CC(=O)Nc2ccc3ccccc3c21` (configuration not stated), the activity change, negative = inhibition is -100%. Same read-out and setting: next, `COCCCNC(=O)c1ccc(CSc2nc3cccnc3n2Cc2ccc(OC)cc2)cc1`: -100%.

Turning to `CC(=O)N1CCCc2cc(S(=O)(=O)N(Cc3ccccc3)C(C)C)ccc21`, the activity change, negative = inhibition was -100%.

For the molecule `Cc1cccc(NC(=O)c2sc3nc4c(cc3c2N)CCCCCC4)c1C`, the activity change, negative = inhibition is -11%.

With `CC(C)c1nnc(NC(=O)c2nc(S(=O)(=O)Cc3ccccc3)ncc2Cl)s1`, the Potency was 3.29 µM (active). Consider `Cc1cc(-c2ccc(S(=O)(=O)Nc3cccc(C)c3C)s2)on1`, for which the activity change, negative = inhibition was -21.8%. `CCS(=O)(=O)c1ncc(Cl)c(C(=O)NCc2ccccc2)n1`: the Potency was 10.4 µM (active).

Take `Cc1c(C(=O)OC2CCC(C)CC2)[nH]c2c1C(=O)CC(c1ccc(F)cc1)C2` (configuration not stated): the activity change, negative = inhibition was -1.27%.

Consider `CCCC1=Nc2cc(C(=O)NCCOC)ccc2Sc2ccccc21`, for which the activity change, negative = inhibition was -100%.

As for `O=S(=O)(NCc1nc2cccnc2n1Cc1ccccc1Cl)c1ccc(F)c(Cl)c1`, the activity change, negative = inhibition was -100%. The same measure, in the same setting: the figure for `CCN1C(=O)c2ccccc2Sc2ccc(NC(=O)Cc3ccc(OC)cc3)cc21` is -100%.

For `CCc1ccc2ncc(S(=O)(=O)c3ccc(Cl)cc3)c(N3CCN(CC)CC3)c2c1`, the activity change, negative = inhibition is -100%. Consider `Cc1c(Cl)ccc2sc(NC(=O)c3ccc(S(=O)(=O)N4CCCc5ccccc54)cc3)nc12`, for which the activity change, negative = inhibition is -3.12%.

As for `Cc1cccc(OCc2ccc(-c3nc(C#N)c(NCCN(C)C)o3)o2)c1`, the activity change, negative = inhibition was -100%.

With `CCc1ccccc1NC(=O)CSc1nc2c(oc3ccccc32)c(=O)n1-c1ccccc1F`, the activity change, negative = inhibition was -100%.

Take `Cc1ccc2c(c1)C(=O)C(=O)N2Cc1ccc(OC(C)C)cc1`: the activity change, negative = inhibition was -16.8%. Still for that read-out and setting: the figure for `COc1ccc(-c2nc(C)c(CCNC(=O)c3ccccc3Br)s2)cc1OC` is -100%. Still for that read-out and setting: next, `CCC1CN(C(=O)NCc2ccc(F)cc2)c2cc(C)ccc2O1` (configuration not stated): -100%. Take `CCOC(=O)c1ccc(NC(=O)c2nc(S(=O)(=O)Cc3ccccc3)ncc2Cl)cc1`: the Potency is 4.14 µM (active). As to `CCOc1cc(C(=O)Nc2ccc(-c3cn4cccnc4n3)cc2)cc(OCC)c1OCC`, the activity change, negative = inhibition was -100%. The same measure, in the same setting: next, `Cc1cccc(NC(c2cccc(Cl)c2)c2ccc3cccnc3c2O)n1` (configuration not stated): -100%. On to `CCCOCc1cc(CN2CCN(c3ccccc3OC)CC2)c(O)c2ncccc12`, for which the Potency is 11.7 µM (active). Consider `Cc1cc(C)cc(NC(=O)c2cnn(-c3ccc(C)c(C)c3)c2C2CCNCC2)c1`, for which the activity change, negative = inhibition was -19.5%.

Consider `CCc1ccc(NC(=O)C2CCCN(S(=O)(=O)c3c(C)noc3/C=C/N(C)C)C2)cc1` (configuration not stated), for which the Potency is 14.7 µM (active). For `CC1CCN(S(=O)(=O)c2ccc(C(=O)Nc3sc4c(c3C(N)=O)CC(C)(C)NC4(C)C)cc2)CC1`, the Potency is 14.7 µM (active).

(Values after PubChem BioAssay AID651791 (National Center for Advancing Translational Sciences (NCATS), 2012).)
